Assay results reported in PubChem BioAssay (Tox21).
Results filed as inconclusive are left out. A number with no mark means an inactive call. Calls come from the whole dose curve; as a rule, active = well fitted curve in the direction sought with a large enough effect in the repeat runs; inconclusive = weak or mixed curves; inactive = no such curve, though single readings can be large; an effect the other way counts as inactive or inconclusive. Starred links: 1 amine or outer side, 2 acyl side, 3 side chain; linkers in the order of their positions; H or OH if unused. Positions of bridges follow the written chain, without caps; N, C: chain ends. Non-standard residues stand in square brackets, D forms with d. Residues, ends and D or L forms follow the SMILES beside them. *: point of attachment. X5 = NC1=N[C@@H]([C@H](N[*:1])C(=O)[*:2])C[C@H](O)N1; ΔAla(Z-3-ureido) = NC(=O)N/C=C(\N)C(=O)O; β3hOrn = NCCC[C@H](N)CC(=O)*; Dap = NC[C@H](N)C(=O)O

Target: Aromatase (Homo sapiens) (UniProt P11511)
Sequence (P11511 whole entry, looked up): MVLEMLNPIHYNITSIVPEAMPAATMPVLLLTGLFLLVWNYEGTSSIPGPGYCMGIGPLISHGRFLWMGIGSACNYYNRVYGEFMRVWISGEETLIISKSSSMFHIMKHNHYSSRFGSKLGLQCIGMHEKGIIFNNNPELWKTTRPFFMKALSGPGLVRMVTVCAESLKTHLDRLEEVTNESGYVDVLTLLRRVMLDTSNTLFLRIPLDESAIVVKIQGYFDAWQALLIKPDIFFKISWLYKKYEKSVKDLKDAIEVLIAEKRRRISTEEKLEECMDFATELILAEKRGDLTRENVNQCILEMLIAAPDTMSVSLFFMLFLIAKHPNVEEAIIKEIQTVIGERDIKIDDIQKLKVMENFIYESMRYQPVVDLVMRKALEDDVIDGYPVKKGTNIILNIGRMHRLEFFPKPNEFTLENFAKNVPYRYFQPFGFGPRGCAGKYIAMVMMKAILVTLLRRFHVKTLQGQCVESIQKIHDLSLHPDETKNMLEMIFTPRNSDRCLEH
Test: qHTS assay to identify aromatase inhibitors (AID 743083)
Conditions: MCF-7 aro ERE, testosterone-driven ERE luciferase, 24 h; series mostly up to 70.3 µM; activity, negative = inhibition: at the top concentration
% is set by controls: 0 for no effect and ±100 for the full control effect.
Note: nearly all actives have a fitted effect of over 55% in size.

SMILES | activity, negative = inhibition
CCCN(CC)C(CC)C(=O)Nc1c(C)cccc1C (stereo unspecified) | 4.39%
CN[C@@H]1[C@@H](O)[C@@H](O[C@@H]2[C@@H](O)[C@H](OC3OC(CN)=CCC3N)[C@@H](N)C[C@H]2N)OC[C@]1(C)O (stereo partly specified) | 12.7% [at 32.5 µM]
Cn1cc(NC(=O)c2cc(NC(=O)c3cc(NC=O)cn3C)cn2C)cc1C(=O)NCCC(=N)N | -5.01%
CS(=O)(=O)Nc1cc2occ(NC=O)c(=O)c2cc1Oc1ccccc1 | 12.8%
C[C@]12C=CC(=O)C=C1CC[C@@H]1[C@@H]2[C@@H](O)C[C@@]2(C)[C@H]1CC[C@]2(O)C(=O)COC(=O)CCC(=O)O | 99.1%
CNC[C@@H]1CC[C@@H](N)[C@@H](O[C@H]2[C@H](O)[C@@H](O[C@H]3OC[C@](C)(O)[C@H](NC)[C@H]3O)[C@H](N)C[C@@H]2N)O1 | 3.92%
C=C1CC2C3CCC4=CC(=O)C=C[C@]4(C)[C@@]3(F)[C@@H](O)C[C@]2(C)[C@@]1(O)C(=O)COC(C)=O (stereo partly specified) | 69.8%
O=C(NOC[C@H](O)CO)c1ccc(F)c(F)c1Nc1ccc(I)cc1F | 29.7%
NCCC(=O)[N-][C@@H](Cc1cnc[nH]1)C(=O)O.[Zn] | 3.31%
OCC(O)COc1ccc(Cl)cc1 (stereo unspecified) | 5.21%
C[C@H]1C[C@H]2[C@@H]3CCC4=CC(=O)C=C[C@]4(C)[C@@]3(F)[C@@H](O)C[C@]2(C)[C@@]1(O)C(=O)CCl | 4.54%
CCN(CC)c1ccc(N=Nc2ccc(S(=O)(=O)N(C)C)cc2)c(S(=O)(=O)NCC[n+]2ccccc2)c1 | 14.4%
CCC(C)C(C(=O)OCC[N+](C)(CC)CC)c1ccccc1 (stereo unspecified) | -14.1%
Cc1c(O)cc2c(c1C)O[C@](C)(CCC[C@H](C)CCC[C@H](C)CCCC(C)C)CC2 | 3.61%
c1ccc2c(CCC3CCNCC3)c[nH]c2c1 | -17%
CC(=O)OCC(=O)[C@@]1(O)[C@H](C)C[C@H]2[C@@H]3C[C@H](F)C4=CC(=O)C=C[C@]4(C)[C@H]3[C@@H](O)C[C@@]21C | 43%
CC(C)(C)CC(=O)OCC(=O)[C@@]12OC(C)(C)O[C@@H]1C[C@H]1[C@@H]3CCC4=CC(=O)C=C[C@]4(C)[C@@]3(F)[C@@H](O)C[C@@]12C | 75.9%
CC(=O)N[C@@H](CC(=O)N[C@@H](CCC(=O)O)C(=O)O)C(=O)O | 1.15%

SMILES | activity, negative = inhibition
C=C1c2c(Cl)ccc(O)c2C(O)=C2C(=O)[C@]3(O)C(O)=C(C(N)=O)C(=O)[C@@H](N(C)C)[C@@H]3[C@@H](O)[C@H]12 | -12.5% [at 32.5 µM]
CCCCCCCCCCCCCCCC(=O)OC[C@@H](COP(=O)([O-])OCC[N+](C)(C)C)OC(=O)CCCCCCCCCCCCCCC | 9.71%
C[N+](C)(CCCCCC[N+](C)(C)C1c2ccccc2-c2ccccc21)C1c2ccccc2-c2ccccc21 | -3.11%
Cc1cc(Nc2ccccc2C(=O)O)ccc1Cl | 5.87%
NCCC[C@H](N)CC(=O)N[C@H]1CNC(=O)[C@H]([C@H]2C[C@H](O)NC(N)=N2)NC(=O)/C(=C/NC(N)=O)NC(=O)[C@H](CO)NC(=O)[C@H](CO)NC1=O (β3hOrn-[Dap]SS[ΔAla(Z-3-ureido)][X5]; lactam 1-C) | -5.88%
CCCCCCCCCCCCCCCCCC(=O)OCCO | -1.06%
CO[C@H]1[C@@H](O)[C@H](N)[C@@H](O[C@H]2O[C@H]([C@H](C)N)CC[C@H]2N)[C@H](O)[C@@H]1N(C)C(=O)CN | 10.3%
CCCC(=O)Nc1ncnc2c1ncn2[C@@H]1O[C@@H]2COP(=O)(O)O[C@H]2[C@H]1OC(=O)CCC | 6.18%
CN(CCO)CC(O)Cn1cnc2c1c(=O)n(C)c(=O)n2C (stereo unspecified) (tested in a mixture with another compound) | -1.72%
CCOC(=O)[C@H](CCc1ccccc1)N[C@H]1CCCN2CCC[C@@H](C(=O)O)N2C1=O | -4.54%
O=C[C@H](O)[C@@H](O)[C@H](O[C@H]1O[C@H](CO)[C@@H](O[C@H]2O[C@H](CO)[C@@H](O)[C@H](O)[C@H]2O)[C@H](O)[C@H]1O)[C@H](O)CO | 31.3%
CC(=O)OC[C@H]1O[C@@H](O[C@H]2[C@H](O)[C@@H](OC(=O)c3ccccc3C(=O)O)[C@H](O)O[C@@H]2COC(C)=O)[C@H](O)[C@@H](OC(=O)c2ccccc2C(=O)O)[C@@H]1O | -1.07%
CS(=O)(=O)OCCCNCCCOS(C)(=O)=O | -11.4%
CN=C(NC)NCc1ccccc1 | 6.57%
CC1(C)S[C@@H]2[C@H](NC(=O)C(C(=O)Oc3ccc4c(c3)CCC4)c3ccccc3)C(=O)N2[C@H]1C(=O)O (stereo partly specified) | -2.28%
CS(=O)(=O)NC(=O)CCC/C=C\C[C@H]1C(=O)C[C@@H](O)[C@@H]1/C=C/[C@H](O)COc1ccccc1 | -9.6%
COc1cc(S(C)=O)ccc1-c1nc2ncccc2[nH]1 (stereo unspecified) | 18.7%

Tested on: not listed separately
Test: qHTS assay to identify aromatase inhibitors - cell viability counter screen (AID 743084);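 note: cells stimulated with testosterone during compound exposure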
Conditions: MCF-7 aro ERE viability, CellTiter-Fluor, 24 h; series mostly up to 70.3 µM; activity change, negative = cytotoxicity: at the top concentration

SMILES | activity change, negative = cytotoxicity
CCCN(CC)C(CC)C(=O)Nc1c(C)cccc1C (stereo unspecified) | 9.02%
CN[C@@H]1[C@@H](O)[C@@H](O[C@@H]2[C@@H](O)[C@H](OC3OC(CN)=CCC3N)[C@@H](N)C[C@H]2N)OC[C@]1(C)O (stereo partly specified) | 14% [at 32.5 µM]
Cn1cc(NC(=O)c2cc(NC(=O)c3cc(NC=O)cn3C)cn2C)cc1C(=O)NCCC(=N)N | 12%
CS(=O)(=O)Nc1cc2occ(NC=O)c(=O)c2cc1Oc1ccccc1 | 8.78%
O=c1[nH]cnc2[nH]cc(CN3CCCCC3)c12 | 0.156%
C[C@]12C=CC(=O)C=C1CC[C@@H]1[C@@H]2[C@@H](O)C[C@@]2(C)[C@H]1CC[C@]2(O)C(=O)COC(=O)CCC(=O)O | 1.76%
CNC[C@@H]1CC[C@@H](N)[C@@H](O[C@H]2[C@H](O)[C@@H](O[C@H]3OC[C@](C)(O)[C@H](NC)[C@H]3O)[C@H](N)C[C@@H]2N)O1 | 12.8%
C=C1CC2C3CCC4=CC(=O)C=C[C@]4(C)[C@@]3(F)[C@@H](O)C[C@]2(C)[C@@]1(O)C(=O)COC(C)=O (stereo partly specified) | -6.49%
O=C(NOC[C@H](O)CO)c1ccc(F)c(F)c1Nc1ccc(I)cc1F | 23%
NCCC(=O)[N-][C@@H](Cc1cnc[nH]1)C(=O)O.[Zn] | 15.4%
OCC(O)COc1ccc(Cl)cc1 (stereo unspecified) | -3.58%
CCN(CC)c1ccc(N=Nc2ccc(S(=O)(=O)N(C)C)cc2)c(S(=O)(=O)NCC[n+]2ccccc2)c1 | 8.67%
CCC(C)C(C(=O)OCC[N+](C)(CC)CC)c1ccccc1 (stereo unspecified) | -12.3%
Cc1c(O)cc2c(c1C)O[C@](C)(CCC[C@H](C)CCC[C@H](C)CCCC(C)C)CC2 | 10.2%
c1ccc2c(CCC3CCNCC3)c[nH]c2c1 | -11.3%
Cc1ccccc1CNc1ncnc2c1ncn2[C@@H]1O[C@H](CO)[C@@H](O)[C@H]1O | -6.16%
CC(=O)OCC(=O)[C@@]1(O)[C@H](C)C[C@H]2[C@@H]3C[C@H](F)C4=CC(=O)C=C[C@]4(C)[C@H]3[C@@H](O)C[C@@]21C | 0.797%
CC(C)(C)CC(=O)OCC(=O)[C@@]12OC(C)(C)O[C@@H]1C[C@H]1[C@@H]3CCC4=CC(=O)C=C[C@]4(C)[C@@]3(F)[C@@H](O)C[C@@]12C | -6.49%

SMILES | activity change, negative = cytotoxicity
CC(=O)N[C@@H](CC(=O)N[C@@H](CCC(=O)O)C(=O)O)C(=O)O | -0.568%
C=C1c2c(Cl)ccc(O)c2C(O)=C2C(=O)[C@]3(O)C(O)=C(C(N)=O)C(=O)[C@@H](N(C)C)[C@@H]3[C@@H](O)[C@H]12 | 5.49% [at 32.5 µM]
CCCCCCCCCCCCCCCC(=O)OC[C@@H](COP(=O)([O-])OCC[N+](C)(C)C)OC(=O)CCCCCCCCCCCCCCC | 10.1%
C[N+](C)(CCCCCC[N+](C)(C)C1c2ccccc2-c2ccccc21)C1c2ccccc2-c2ccccc21 | 11.3%
Cc1cc(Nc2ccccc2C(=O)O)ccc1Cl | 9.72%
NCCC[C@H](N)CC(=O)N[C@H]1CNC(=O)[C@H]([C@H]2C[C@H](O)NC(N)=N2)NC(=O)/C(=C/NC(N)=O)NC(=O)[C@H](CO)NC(=O)[C@H](CO)NC1=O (β3hOrn-[Dap]SS[ΔAla(Z-3-ureido)][X5]; lactam 1-C) | 10.8%
CCCCCCCCCCCCCCCCCC(=O)OCCO | -1.95%
CO[C@H]1[C@@H](O)[C@H](N)[C@@H](O[C@H]2O[C@H]([C@H](C)N)CC[C@H]2N)[C@H](O)[C@@H]1N(C)C(=O)CN | 12.3%
CCCC(=O)Nc1ncnc2c1ncn2[C@@H]1O[C@@H]2COP(=O)(O)O[C@H]2[C@H]1OC(=O)CCC | 8.57%
CN(CCO)CC(O)Cn1cnc2c1c(=O)n(C)c(=O)n2C (stereo unspecified) (tested in a mixture with another compound) | -5.79%
CCOC(=O)[C@H](CCc1ccccc1)N[C@H]1CCCN2CCC[C@@H](C(=O)O)N2C1=O | 0.556%
O=C[C@H](O)[C@@H](O)[C@H](O[C@H]1O[C@H](CO)[C@@H](O[C@H]2O[C@H](CO)[C@@H](O)[C@H](O)[C@H]2O)[C@H](O)[C@H]1O)[C@H](O)CO | 1.13%
CC(=O)OC[C@H]1O[C@@H](O[C@H]2[C@H](O)[C@@H](OC(=O)c3ccccc3C(=O)O)[C@H](O)O[C@@H]2COC(C)=O)[C@H](O)[C@@H](OC(=O)c2ccccc2C(=O)O)[C@@H]1O | 10.1%
CS(=O)(=O)OCCCNCCCOS(C)(=O)=O | 0%
CN=C(NC)NCc1ccccc1 | -0.286%
CC1(C)S[C@@H]2[C@H](NC(=O)C(C(=O)Oc3ccc4c(c3)CCC4)c3ccccc3)C(=O)N2[C@H]1C(=O)O (stereo partly specified) | 2.34%
CS(=O)(=O)NC(=O)CCC/C=C\C[C@H]1C(=O)C[C@@H](O)[C@@H]1/C=C/[C@H](O)COc1ccccc1 | 8.74%
COc1cc(S(C)=O)ccc1-c1nc2ncccc2[nH]1 (stereo unspecified) | 1.57%
